Source: PubChem
Hits are enriched below; roughly 2.4% of the tested compounds scored in any of these assays.
C8 TRAIL sens: viability loss with TRAIL in NB7+C8 cells, primary screen, TRAIL sensitizer project, cell-based, ATPlite luminescence; inhibition (viability loss, TRAIL sensitization), % at 10 µM; 1% of 360,000 active; AID 624354, 2012;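 active means compounds causing at least 50% loss of cell viability in the single-dose screen, relative to plate controls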
STAT3 inh: IL-6 driven STAT3 reporter inhibitors, primary screen, U3A cells, luciferase, luminescence, MLSCN library. IL-6 STAT3-luciferase reporter; host cell line lacks STAT1. inhibition, % at 5.5 µM. 0.89% of 190,000 active. AID 862, 2007;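 active means inhibition above the mean inhibition across all screened compounds plus 3 SD, cut at about 44% in these data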;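 further: 0% = DMSO only wells and 100% = 100 µM nifuroxazide control wells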
PPC-1+TRAIL kill: compounds killing PPC-1 cancer cells with TRAIL present, primary screen, TRAIL potentiator project, ATPLite luminescence, uHTS; AID 1443, 2008; PPC-1 cells + TRAIL, ATPLite viability luminescence; 0.41% of 220,000 active; cell killing (% activity), % at 4 µM or 5 µM;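 active means cell killing above 50% in the first pass at 4 µM, then a duplicate retest at 5 µM averaging 50% or more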;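 further: plate controls were cells with TRAIL plus DMSO for no effect and medium-only wells lacking cells for full effect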
HSF1 inh: HSF1 inhibitors in luciferase reporter cells, primary screen, cell-based, NIH3T3, luminescence; activity change, negative = inhibition, % at 7.5 µM (by protocol); AID 2098, 2009; NIH3T3-HGL HSE-luciferase, MG132-induced, luminescence 8 h; stronger effect = lower value; 0.77% of 300,000 active;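 active means more than half of replicate wells show activity change below -50%, luminescence cut by over half; inconclusive means some wells, but at most half, below -50%; inactive means no replicate well below -50%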;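 further: luciferase reports HSF-1 transcriptional activity via heat shock element; 0% = median of DMSO wells and -100% = zero luminescence signal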
HSP90 refold inh: HSP90 inhibitors, primary screen, cell lysate, luminescence; Rabbit reticulocyte lysate, luciferase refolding luminescence, 3 h; inhibition, % at 5.6 µM; 0.91% of 290,000 active;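 active means inhibition above the screen-wide mean plus 3 SD, computed separately per campaign, cut at about 16% in these data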;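 further: 0% = DMSO wells and 100% = 60 µM geldanamycin wells; inhibitors lower the luminescence because luciferase stays unfolded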
STAT1 blocker: STAT1 signaling inhibitors, primary screen, cell-based, HTS, luciferase reporter | 0.35% of 200,000 active | inhibition, % at 5.5 µM | AID 920, 2007 | NIH 3T3 STAT1-luciferase reporter, IFN-gamma, luminescence;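 active means inhibition above a set limit, the mean inhibition across all tested compounds plus 3 SD, cut at about 34% in these data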;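 further: 0% = IFN-gamma with DMSO and 100% = IFN-gamma with 300 µM nifuroxazide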
HSP90 confirm: HSP90 inhibitors, confirmation, cell lysate, luminescence; AID 1846, 2009; 64% of 2,300 active; shares compounds with HSP90 refold inh; inhibition, % at 5.9 µM; rabbit reticulocyte lysate, luciferase refolding luminescence, 3 h; in the data active means inhibition above about 18%;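 further: 0% = vehicle wells and 100% = reference inhibitor wells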
FLuc counter: firefly luciferase inhibitors, HSP90 counter-screen, confirmation, artefact control for HSP90 inhibitor project, biochemical, luminescence, triplicate | inhibition, % at 5.9 µM | 48% of 2,300 active | shares compounds with HSP90 refold inh | purified native firefly luciferase;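 active means inhibition above the mean inhibition of all tested sample wells plus 3 SD, cut at about 10% in these data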;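 further: 0% = DMSO with luciferase and 100% = wells lacking luciferase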
Target sequence (P08659 whole entry, looked up): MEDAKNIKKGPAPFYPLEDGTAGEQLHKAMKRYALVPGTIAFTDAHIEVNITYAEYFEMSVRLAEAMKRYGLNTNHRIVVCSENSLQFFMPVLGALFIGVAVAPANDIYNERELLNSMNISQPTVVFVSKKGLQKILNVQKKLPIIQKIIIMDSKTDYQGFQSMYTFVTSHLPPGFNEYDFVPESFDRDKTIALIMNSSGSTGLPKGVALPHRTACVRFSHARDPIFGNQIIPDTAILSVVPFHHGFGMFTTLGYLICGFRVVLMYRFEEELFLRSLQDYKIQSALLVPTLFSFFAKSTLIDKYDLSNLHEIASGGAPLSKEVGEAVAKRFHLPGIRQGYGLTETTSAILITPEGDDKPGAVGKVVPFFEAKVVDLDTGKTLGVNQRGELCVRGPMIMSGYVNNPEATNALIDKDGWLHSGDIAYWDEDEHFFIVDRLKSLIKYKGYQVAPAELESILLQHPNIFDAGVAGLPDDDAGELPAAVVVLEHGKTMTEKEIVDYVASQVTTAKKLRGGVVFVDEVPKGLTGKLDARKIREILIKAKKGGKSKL
An asterisk follows results filed as active; ? = inconclusive; nt = no result given.

SMILES | C8 TRAIL sens | STAT3 inh | PPC-1+TRAIL kill | HSF1 inh | HSP90 refold inh | STAT1 blocker | HSP90 confirm | FLuc counter
CCCCCCn1c(=O)n2n(c1=O)C[C@]1(OC(=O)NCc3ccccc3)CN(S(=O)(=O)c3ccc(C)cc3)C[C@]1(O)C2 | 27 | nt | nt | nt | nt | nt | nt | nt
CN(CC(=O)NCc1ccncc1)S(=O)(=O)c1cc(Cl)ccc1Cl | -36 | nt | nt | 2 | 53* | nt | -1 | -7
O=C(NCc1ccccc1)c1cc(C2CCCCN2C(=O)c2ccccc2)on1 (stereo not given) | -15 | nt | nt | nt | nt | nt | nt | nt
CC1=NNC(=O)/C1=C\c1cn(-c2ccccc2)nc1-c1cccs1 | 39 | -9 | 35 | 17 | -2 | -11 | nt | nt
Cc1cc(C(=O)Cn2nc(C(=O)O)c3ccccc3c2=O)c(C)n1CC(F)(F)F | -3 | -11 | -3 | -13 | 26* | -44 | 45* | -22
CC(C)(C)c1ccc(C(=O)N2CCN(Cc3ccccc3)CC2)cc1 | 3 | nt | nt | -4 | 22* | nt | -3 | -17
COc1cc(Br)cc2cc(C(=O)OC3CCN(C)CC3)c(=O)oc12 | 20 | -5 | nt | 0 | -4 | -5 | nt | nt
COCCCN1C(=O)C(CC(=O)NCc2cccs2)CC(C(=O)N2CCCCCC2)=C1C (stereo not given) | -13 | nt | nt | nt | nt | nt | nt | nt
CN(C)c1ccc(NC(=S)c2ccccn2)cc1 | 85* | 98* | 69* | -41 | 66* | 68* | 94* | 90*
COc1cc(CNc2ncnc3c2ncn3[C@H]2CN(Cc3ccc(Cl)cc3)C[C@@H](CO)O2)cc(OC)c1OC | -8 | nt | nt | nt | nt | nt | nt | nt
COc1cccc(-c2cnc3c(NC(C)=O)cc(-c4cccc(C(=O)NCCN(C)C)c4)cn23)c1 | -8 | nt | nt | nt | nt | nt | nt | nt
O=S1(=O)c2cccc3cccc(c23)N1Cc1nnc(-c2ccccc2Br)o1 | 24 | 14 | 5 | 55 | 1 | 17 | nt | nt
Cc1cc(C(=O)COC(=O)c2ccccc2NCCO)c(C)n1CC1CCCO1 (stereo not given) | 42 | nt | nt | -48 | 53* | nt | 23* | -8
COC(=O)c1ccc(COc2ccc3c(c2)CCC3)o1 | -17 | nt | -21 | 31 | 23* | nt | 40* | -16
CC(C)CCNC(=O)CSc1nc2ccsc2c(=O)n1NC(=O)c1ccccc1 | -6 | -5 | 18 | -8 | -4 | 0 | nt | nt
Cn1c2c(c(=O)n(C)c1=O)CN(Cc1ccccc1)CN2 | -9 | nt | nt | nt | nt | nt | nt | nt
CC(C)(C)n1ncc2c(=O)n(CC(=O)NCc3ccccc3)cnc21 | 12 | -2 | 11 | 19 | 21* | -55 | 37* | 34*
Cc1[nH][nH]c(=O)c1C(c1ccc(-c2ccc(Cl)c(Cl)c2)o1)c1c(C)[nH][nH]c1=O | -13 | 0 | 20 | 10 | 18* | -2 | 0 | 0
C[C@H](c1ccccc1)N1C[C@@H](COCc2ccccc2)Oc2cc(N3CCC[C@H]3CO)ccc2S1(=O)=O | -1 | nt | nt | nt | nt | nt | nt | nt
C[n+]1ccc(/C=C/c2cccs2)cc1 | 1 | nt | -13 | 1 | 28* | nt | 0 | -4
CCCCn1c(NC(=O)c2ccccc2Cl)c(C#N)c2nc3ccccc3nc21 | 27 | 13 | 14 | -6 | 59* | 10 | 46* | 2
O=C(NNC(=S)NC(=O)c1ccccc1[N+](=O)[O-])c1ccccc1O | 21 | 8 | 12 | -13 | 2 | 2 | nt | nt
Cc1nnc(N/N=C/c2ccccc2O)n1N | -7 | -7 | -4 | 49 | 58* | -10 | -4 | -18
CCOC(=O)c1[nH]cc(-c2ccccc2)c1N1CCOCC1 | -4 | -8 | 22 | nt | 18* | 7 | 0 | -2
CC(C)CNC(=O)C1C(=O)Nc2ccccc2C(=O)N1C1CCCCC1 (stereo not given) | 5 | nt | nt | nt | nt | nt | nt | nt
CC(=O)Nc1cccc(-c2csc(C(O)c3ccc(F)c(F)c3)n2)c1 (stereo not given) | 2 | nt | nt | nt | nt | nt | nt | nt
